Measurements: the supplement of paper PMC8975748
Where a name gives a salt, the structure may show the parent alone.

Test system: Saccharomyces cerevisiae BY4741 SeMeCo community
Test: z-score of subpopulation abundance vs DMSO median, subpopulation auxotrophic for LU; higher = larger share of this subpopulation than in DMSO controls
Conditions: 10 µM; 24 h; SM minimal medium; subpopulation (auxotrophy): LU
Method: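 Fluorescent four-plasmid SeMeCo (self-establishing metabolically cooperating S. cerevisiae BY4741 community; plasmids pH-mRuby2, pL-mWasabi, pU-eCFP, pM-TagRFP657) was grown 24 h in minimal SM medium with each Selleck FDA-approved drug at 10 µM in 384-well plates. Cells were fixed and imaged by high-content confocal microscopy. For each auxotrophic subpopulation (and the prototroph), a z-score gives the deviation from the DMSO vehicle-control population median.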

Row | Compound | z-score of subpopulation abundance
1 | Cc1cc(C(C#N)c2ccc(Cl)cc2)c(Cl)cc1NC(=O)c1cc(I)cc(I)c1O (stereo not given) [Closantel] | 0.89
2 | CC(=O)OCC1=C(C(=O)O)N2C(=O)C(N)C2SC1 (stereo not given) [7-Aminocephalosporanic acid] | 0.09
3 | C=CCN1C[C@H](C(=O)N(CCCN(C)C)C(=O)NCC)C[C@@H]2c3cccc4[nH]cc(c34)C[C@H]21 [Cabergoline] | 1.61
4 | CC[C@@H](C(N)=O)N1CCCC1=O [Levetiracetam] | -0.25
5 | CN(C)[C@@H]1C(=O)C(C(N)=O)=C(O)[C@@]2(O)C(=O)C3=C(O)c4c(O)cccc4[C@@](C)(O)[C@H]3[C@H](O)[C@@H]12 [Oxytetracycline Dihydrate] | -0.6
6 | NCCc1c[nH]c2ccc(O)cc12 [Serotonin HCl] | -0.51
7 | C#C[C@]1(O)C=C[C@H]2[C@@H]3CCC4=CC(=O)CC[C@@H]4[C@H]3CC[C@@]21CC [Gestodene] | -0.97
8 | Nc1ccncc1 [4-Aminopyridine] | 0.6
9 | NC(=O)CN1CCCC1=O [Piracetam] | 1.37
10 | Oc1cccc2cccnc12 [8-Hydroxyquinoline] | -0.63
11 | CC[C@H]1CN2CC[C@]3(C(=O)Nc4ccccc43)[C@@H]2C[C@@H]1/C(=C\OC)C(=O)OC [Rhynchophylline] | 0.24
12 | COc1ccc(C=O)cc1 [p-Anisaldehyde] | -0.64
13 | CC(C)=CCOc1c2occc2cc2ccc(=O)oc12 [Imperatorin] | 0.92
14 | C[N+](C)(C)CCCCCCCCCC[N+](C)(C)C [Decamethonium Bromide] | -0.59
15 | C[N+]1(C)[C@@H]2C[C@@H](OC(=O)[C@H](CO)c3ccccc3)C[C@H]1[C@@H]1O[C@@H]12 [Methscopolamine] | 0.27
16 | CN(C)[C@@H]1C(=O)C(C(N)=O)=C(O)[C@@]2(O)C(=O)C3=C(O)c4c(O)ccc(Cl)c4[C@@](C)(O)[C@H]3C[C@@H]12 [Chlortetracycline HCl] | -0.72
17 | C[N+]12CCC(CC1)C(OC(=O)C(O)(c1ccccc1)c1ccccc1)C2 (stereo not given) [Clidinium Bromide] | 0.83
18 | NCC(O)c1ccc(O)cc1 (racemic) [(+,-)-Octopamine HCl] | -0.38
19 | C[CH2][Hg][S]c1ccccc1C(=O)[O-].[Na+] [Thimerosal] | 11.1
20 | C=C(C)[C@H]1Cc2c(ccc3c2O[C@@H]2COc4cc(OC)c(OC)cc4[C@@H]2C3=O)O1 [Rotenone (Barbasco)] | 0.18

Row | Compound | z-score of subpopulation abundance
21 | CCN(CC)CCOC(=O)C(O)(c1ccccc1)c1ccccc1 [Benactyzine hydrochloride] | 1.57
22 | CN[C@@H]1[C@@H](O)[C@@H](O[C@@H]2[C@@H](O)[C@H](O[C@H]3O[C@H]([C@@H](C)O)[C@@H](O)[C@H](O)[C@H]3N)[C@@H](N)C[C@H]2N)OC[C@]1(C)O [Geneticin (G418 Sulfate)] | 0.61
23 | CCC1=C[C@H]2CN3CCc4c([nH]c5ccccc45)[C@](C(=O)OC)(C2)[C@H]13 [Catharanthine] | -0.64
24 | O=C(O[C@H]1C[C@H]2CC[C@@H](C1)[N+]21CCCC1)C(O)(c1ccccc1)c1ccccc1 [Trospium chloride] | -0.24
25 | CC(=O)O[C@H]1C[C@@H]2CC[C@@H]3[C@H](CC[C@@]4(C)[C@H]3C[C@H]([N+]3(C)CCCCC3)[C@@H]4OC(C)=O)[C@@]2(C)C[C@@H]1[N+]1(C)CCCCC1 [Pancuronium dibromide] | 0.2
26 | Cn1cc(C2=C(c3cn(C4CCN(Cc5ccccn5)CC4)c4ccccc34)C(=O)NC2=O)c2ccccc21 | 0.66
27 | O=[N+]([O-])C(Br)(CO)CO [Bronopol] | 0.26
28 | CN1[C@@H]2CC[C@H]1C[C@@H](OC(=O)[C@H](CO)c1ccccc1)C2 [Hyoscyamine] | 0.31
29 | CCCCCCCCCCCCCCCC[n+]1ccccc1 [Cetylpyridinium Chloride] | 4.67
30 | CN(C)C(=O)Oc1cccc([N+](C)(C)C)c1 [Neostigmine Bromide] | 0.79
31 | CC[C@@]1(O)C(=O)OCc2c1cc1n(c2=O)Cc2cc3ccccc3nc2-1 [Camptothecin] | -0.54
32 | CN1[C@@H]2C[C@@H](OC(=O)[C@H](CO)c3ccccc3)C[C@H]1[C@@H]1O[C@@H]12 [Scopolamine HBr] | 0.22
33 | COc1ccc2c3c([nH]c2c1)C(C)=NCC3 [Harmaline] | -7.5
34 | O=c1cccc2n1C[C@@H]1CNC[C@H]2C1 [Cytisine] | 0.11
35 | CN[C@@H]1[C@@H](O)[C@@H](O[C@@H]2[C@@H](O)[C@H](O[C@H]3O[C@H](CN)CC[C@H]3N)[C@@H](N)C[C@H]2N)OC[C@]1(C)O.CN[C@@H]1[C@@H](O)[C@@H](O[C@@H]2[C@@H](O)[C@H](O[C@H]3O[C@H]([C@@H](C)N)CC[C@H]3N)[C@@H](N)C[C@H]2N)OC[C@]1(C)O.CN[C@@H]1[C@@H](O)[C@@H](O[C@@H]2[C@@H](O)[C@H](O[C@H]3O[C@H]([C@@H](C)NC)CC[C@H]3N)[C@@H](N)C[C@H]2N)OC[C@]1(C)O [Gentamicin Sulfate] | -0.15
36 | CN(C)[C@@H]1C(=O)C(C(N)=O)=C(O)[C@@]2(O)C(=O)C3=C(O)c4c(O)cccc4[C@@](C)(O)[C@H]3C[C@@H]12 [Tetracycline HCl] | -0.24
37 | CCN(C)C(=O)Oc1cccc([C@H](C)N(C)C)c1 [Rivastigmine Tartrate] | 0.44
38 | C=CC[C@]1(O)CC[C@H]2[C@@H]3CCC4=CC(=O)CCC4=C3C=C[C@@]21C [Altrenogest] | -0.55
39 | CCN(C)C(=O)Oc1cccc([C@H](C)N(C)C)c1 [Rivastigmine] | -1.09
40 | Nc1nc(N)nc(NC2CC2)n1 [Cyromazine] | 0.73
